Source: publication PMC4336329 (PLoS ONE, 2015)
In all, about 310,000 compounds went through this assay and about 14,000 (4.5%) showed an effect of 50% or more. The effect is printed as a negative number. Only a selection was taken, and strong results are over-represented in it overall.

target: human ether-à-go-go-related gene (hERG) potassium channel (human, UniProt Q12809); test: primary screen, population patch clamp on CHO cells stably expressing hERG; higher = less effect of the substance
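Further: peak tail current of the secondary pulse compared with the same well before compound.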

human ether-à-go-go-related gene (hERG) potassium channel, sequence (Q12809 whole entry, looked up): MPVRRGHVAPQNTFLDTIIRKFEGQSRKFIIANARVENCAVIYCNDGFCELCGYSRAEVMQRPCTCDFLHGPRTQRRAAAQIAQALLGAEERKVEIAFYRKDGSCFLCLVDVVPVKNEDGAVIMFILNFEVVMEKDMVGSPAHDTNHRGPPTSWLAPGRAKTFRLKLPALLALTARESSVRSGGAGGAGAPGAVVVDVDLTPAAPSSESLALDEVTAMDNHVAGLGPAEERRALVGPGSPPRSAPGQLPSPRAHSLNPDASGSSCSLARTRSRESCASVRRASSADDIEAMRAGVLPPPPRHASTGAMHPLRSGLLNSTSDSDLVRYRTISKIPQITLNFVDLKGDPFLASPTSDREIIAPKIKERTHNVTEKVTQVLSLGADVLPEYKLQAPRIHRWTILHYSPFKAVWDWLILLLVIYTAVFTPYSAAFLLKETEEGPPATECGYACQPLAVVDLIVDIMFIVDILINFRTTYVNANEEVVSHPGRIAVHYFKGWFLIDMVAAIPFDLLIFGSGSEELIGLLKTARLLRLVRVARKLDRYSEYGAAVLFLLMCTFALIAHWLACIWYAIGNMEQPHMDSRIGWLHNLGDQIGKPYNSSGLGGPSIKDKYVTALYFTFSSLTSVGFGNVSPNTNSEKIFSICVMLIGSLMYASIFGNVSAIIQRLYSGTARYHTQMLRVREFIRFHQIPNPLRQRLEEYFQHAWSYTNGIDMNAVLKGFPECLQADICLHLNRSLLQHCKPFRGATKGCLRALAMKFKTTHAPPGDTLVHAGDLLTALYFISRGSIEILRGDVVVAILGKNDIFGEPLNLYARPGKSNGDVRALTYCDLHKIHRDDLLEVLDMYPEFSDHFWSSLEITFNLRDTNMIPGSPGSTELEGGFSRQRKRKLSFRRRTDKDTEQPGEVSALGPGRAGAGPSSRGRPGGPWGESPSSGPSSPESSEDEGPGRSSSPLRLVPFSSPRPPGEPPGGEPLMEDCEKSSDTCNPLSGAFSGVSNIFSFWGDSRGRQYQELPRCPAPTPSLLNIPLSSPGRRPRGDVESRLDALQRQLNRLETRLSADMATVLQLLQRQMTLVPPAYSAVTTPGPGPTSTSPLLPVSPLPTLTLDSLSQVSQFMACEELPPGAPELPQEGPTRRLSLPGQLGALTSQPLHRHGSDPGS

Row | SMILES | hERG current change (%, negative = inhibition) at 10uM
1 | CC(=O)Nc1ccc(OCC(O)CN2CCN(c3ccc(Cl)cc3)CC2)cc1 (stereo not shown) | -52.7%
2 | COc1cccc(-c2sc3ccc(OC)cc3c2C#CCCO)c1 | -7.87%
3 | Fc1ccccc1CNc1nc(-c2cccnc2)nc2ccccc12 | 17.8%
4 | CCCc1cc(Nc2cccc(OC)c2)n2ncnc2n1 | -28.5%
5 | CSc1cc(C)n(-c2ccc(Cl)cc2)c(=S)c1C(C)=O | -33.9%
6 | CC(C)CCNC(=O)CN(Cc1cccs1)C(=O)CCC(=O)Nc1nccs1 | -10.6%
7 | CS(=O)(=O)NCCSCc1c(F)cccc1Cl | 1.87%
8 | Cn1c(CCC(=O)Nc2ccc(F)cc2)nc2cc(S(=O)(=O)N3CCOCC3)ccc21 | -17.7%
9 | CCN1CCN(CCCN(Cc2ccco2)C(=S)Nc2ccc(Cl)cc2)CC1 | -64.2%
10 | CCN(c1ccccc1)S(=O)(=O)c1cccc(C(=O)NCC2(N(C)C)CCCCC2)c1 | -60.5%
11 | O=C(NCCN1CCOCC1)/C(=C/c1ccco1)NC(=O)c1ccccc1 | -5.48%
12 | COc1ccccc1NC(=O)c1ccc(Br)o1 | -6.16%
13 | O=C(Nc1ccc(Cl)cc1Cl)N1CCN(c2ncccn2)CC1 | -21.1%
14 | COc1cc(OC)c(NS(=O)(=O)c2cn(C)cn2)cc1Cl | 5.67%
15 | Cc1ccc(/C=N/Nc2ccc(Cl)nn2)cc1 | -0.808%
16 | CSc1nc(N)nc(C(C)C)n1 | -5.59%
17 | CC1CC(C)CN(C(=O)Cn2cc(C=O)c3ccccc32)C1 (stereo not shown) | -4.11%
18 | COc1ccc(CN(C(=O)CN2C(=O)NC3(CCC(C)CC3)C2=O)C(C)Cc2cccs2)cc1 (stereo not shown) | -68.7%
19 | COc1ccccc1N(C)S(=O)(=O)c1ccc(C(=O)Nc2ccncc2)cc1 | -28.6%
20 | O=C(CN1C(=O)COCC1=O)N1CCOCC1 | 3.2%

Row | SMILES | hERG current change (%, negative = inhibition) at 10uM
21 | COc1ccc(C2c3ccc4ccccc4c3Oc3ncn(CCN4CCOCC4)c(=N)c32)cc1 (stereo not shown) | -74.1%
22 | Cc1cc(C(=O)NNc2cc(Cl)ccc2Cl)no1 | 6.55%
23 | Cc1cc(C)n2nc(SCC(=O)N/N=C/c3ccccn3)nc2n1 | 3.74%
24 | CCOC(=O)c1ccc(N2C(=O)C3CC=C(C)CC3C2=O)cc1 (stereo not shown) | 7.74%
25 | COc1ccc(OC)c(C2/C(=C(/O)c3ccc(C)cc3)C(=O)C(=O)N2Cc2ccco2)c1 (stereo not shown) | -7.22%
26 | CCCCn1c(SCC(=O)Nc2ccc(NC(C)=O)cc2)nc2ccccc2c1=O | -2.55%
27 | COC(=O)c1cc(Cl)c(NC(=O)/C=C/c2ccc(Cl)cc2Cl)cc1OC | -10.9%
28 | O=C(NCCCn1ccnc1)/C(=C\c1ccc(Br)cc1)NC(=O)c1ccccc1F | -74.3%
29 | CCCCOP(=O)(c1ccc(N(C)C)cc1)C(O)c1ccc(OC)cc1 (stereo not shown) | -2.61%
30 | CCOc1ccc(N(C)S(=O)(=O)c2cc(-c3cc(C)no3)ccc2C(C)C)cc1 | 4.4%
31 | O=C(Cn1cc2c(n1)CCCCC2)NC1CCCCCC1 | 0.992%
32 | COc1ccc(N(CC(=O)N2CCc3ccccc3C2)S(=O)(=O)c2ccccc2)cc1 | -32.1%
33 | CCCOC(=O)c1ccc(Oc2c(-c3ccc(O)cc3O)n[nH]c2C)cc1 | -2.68%
34 | CCCN(CC(=O)Nc1ccccc1C)C(=O)CC(NC(=O)c1ccccc1)c1ccccc1 (stereo not shown) | -52.7%
35 | CCC(=O)c1ccc(OCC(O)CN2CCN(c3ccccn3)CC2)cc1 (stereo not shown) | -34%
36 | C/C(=N/NC(=O)CN1CCN(S(=O)(=O)c2ccc(Br)cc2)CC1)c1ccncc1 | -80.3%
37 | COc1ccc(-c2sc(Nc3ccccc3)n[n+]2-c2ccc(F)cc2)c(OC)c1OC.[Cl-] | -72.2%
38 | CCOC(=O)N1CCN(C(=O)c2cc(COc3ccc(F)cc3F)on2)CC1 | -17.1%
39 | CCOC(=O)c1c(C)n(-c2ccc(F)cc2)c2ccc(O)cc12 | 16.4%
40 | CC(C)CN1CCN(Cc2ccccc2C(F)(F)F)CC1CCO (stereo not shown) | 4.5%
